# Results reported in PubChem BioAssay AID1159580 (chemical genetic matrix, 2015).
# “And” between values parts separate entries of the source, which are not always exact repeats. Identical values can stand only once. The whole screen tested about 5,500 compounds, of which about 2,000 (36%) were called active. Inconclusive results (about 18%) are left out. The list shows a part of the results. Values without a mark were called inactive. Cut-off read from the data, not from the text of the source: active = normalized growth mostly below about 0.91 (no sharp cut-off); inconclusive = no clear call, values can overlap the other calls; inactive = mostly above about 0.92.
# Test: chemical genetic growth profiling, strain panel (AID 1159580);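 note: tested at 20 µM; growth read once vehicle control cultures reached saturation at 30 °C; 1 = growth at the plate median or of vehicle wells; lower values mean less growth of the strain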
# Conditions: S. cerevisiae deletion strains, growth OD
structure (smiles),measurement,setting,value
COC(=O)Nc1nc2ccc(Sc3ccccc3)cc2[nH]1,normalized growth,"locus YAL013W, strain DEP1, hits give low values",1
same,normalized growth,"locus YAL021C, strain ccr4, hits give low values",1.01
same,normalized growth,"locus YAL026C, strain drs2, hits give low values",1
same,normalized growth,"locus YAL030W, strain snc1, hits give low values",0.986
same,normalized growth,"locus YBL061C, strain skt5, hits give low values",0.986
same,normalized growth,"locus YBR009C, strain hhf1, hits give low values",0.993
same,normalized growth,"locus YBR021W, strain FUR4, hits give low values",1.02
same,normalized growth,"locus YBR023C, strain chs3, hits give low values",0.989
same,normalized growth,"locus YBR171W, strain sec66, hits give low values",0.987
same,normalized growth,"locus YBR229C, strain ROT2, hits give low values",0.997
same,normalized growth,"locus YBR231C, strain swc5, hits give low values",0.753 (active)
same,normalized growth,"locus YBR279W, strain paf1, hits give low values",0.985
same,normalized growth,"locus YCL011C, strain gbp2, hits give low values",0.991
same,normalized growth,"locus YCL016C, strain dcc1, hits give low values",1
same,normalized growth,"locus YCL029C, strain bik1, hits give low values",0.826 (active)
same,normalized growth,"locus YCL061C, strain MRC1, hits give low values",1.01
same,normalized growth,"locus YCL069W, strain vba3, hits give low values",0.99
same,normalized growth,"locus YCR088W, strain abp1, hits give low values",0.996
same,normalized growth,"locus YDL005C, strain med2, hits give low values",0.987
same,normalized growth,"locus YDL035C, strain GPR1, hits give low values",0.98
same,normalized growth,"locus YDL040C, strain nat1, hits give low values",1.01
same,normalized growth,"locus YDL074C, strain BRE1, hits give low values",0.994
same,normalized growth,"locus YDL101C, strain DUN1, hits give low values",1.02
same,normalized growth,"locus YDL134C, strain PPH21, hits give low values",1.01
same,normalized growth,"locus YDL185W, strain tfp1, hits give low values",0.986
same,normalized growth,"locus YDL192W, strain arf1, hits give low values",1
same,normalized growth,"locus YDR001C, strain nth1, hits give low values",0.996
same,normalized growth,"locus YDR069C, strain doa4, hits give low values",0.984
same,normalized growth,"locus YDR101C, strain arx1, hits give low values",0.99
same,normalized growth,"locus YDR137W, strain rgp1, hits give low values",0.965
same,normalized growth,"locus YDR150W, strain NUM1, hits give low values",0.975
same,normalized growth,"locus YDR159W, strain sac3, hits give low values",0.99
same,normalized growth,"locus YDR162C, strain NBP2, hits give low values",1
same,normalized growth,"locus YDR195W, strain ref2",1.04
same,normalized growth,"locus YDR297W, strain sur2, hits give low values",0.97
same,normalized growth,"locus YDR318W, strain mcm21, hits give low values",1.01
same,normalized growth,"locus YDR334W, strain swr1, hits give low values",0.788 (active)
same,normalized growth,"locus YDR335W, strain msn5, hits give low values",1
same,normalized growth,"locus YDR388W, hits give low values",1
same,normalized growth,"locus YDR392W, strain spt3, hits give low values",0.993
same,normalized growth,"locus YDR502C, strain sam2, hits give low values",0.98
same,normalized growth,"locus YEL003W, strain gim4, hits give low values",0.206 (active)
same,normalized growth,"locus YEL037C, strain rad23, hits give low values",1
same,normalized growth,"locus YEL061C, strain CIN8 (second series), hits give low values",0.999
same,normalized growth,"locus YEL061C, strain CIN8, hits give low values",0.995
same,normalized growth,"locus YER015W, strain faa2, hits give low values",0.988
same,normalized growth,"locus YER016W, strain bim1, hits give low values",0.985
same,normalized growth,"locus YER110C, hits give low values",0.995
same,normalized growth,"locus YER111C, strain swi4, hits give low values",0.992
same,normalized growth,"locus YER155C, strain BEM2 (second series), hits give low values",0.978
same,normalized growth,"locus YER155C, strain BEM2, hits give low values",1
same,normalized growth,"locus YER167W, strain BCK2, hits give low values",0.991
same,normalized growth,"locus YFR010W, strain ubp6, hits give low values",0.995
same,normalized growth,"locus YGL078C, strain dbp3, hits give low values",0.99
same,normalized growth,"locus YGL086W, strain mad1, hits give low values",0.955
same,normalized growth,"locus YGL167C, strain pmr1, hits give low values",0.98
same,normalized growth,"locus YGL173C, strain kem1, hits give low values",0.991
same,normalized growth,"locus YGL227W, strain vid30, hits give low values",0.993
same,normalized growth,"locus YGL240W, strain doc1, hits give low values",0.987
same,normalized growth,"locus YGL248W, strain PDE1, hits give low values",1
same,normalized growth,"locus YGL253W, strain hxk2, hits give low values",1
same,normalized growth,"locus YGR078C, strain PAC10, hits give low values",0.0823 (active)
same,normalized growth,"locus YGR135W, strain pre9, hits give low values",0.99
same,normalized growth,"locus YGR229C, strain SMI1, hits give low values",0.941
same,normalized growth,"locus YGR252W, strain gcn5, hits give low values",0.895
same,normalized growth,"locus YHR013C, strain ard1, hits give low values",0.969
same,normalized growth,"locus YHR027C, strain rpn1, hits give low values",0.998
same,normalized growth,"locus YHR030C, strain SLT2, hits give low values",0.995 and 0.963
same,normalized growth,"locus YHR079C, strain IRE1 (second series), hits give low values",1.01
same,normalized growth,"locus YHR079C, strain IRE1, hits give low values",0.964
same,normalized growth,"locus YHR094C, strain hxt1, hits give low values",1
same,normalized growth,"locus YHR129C, strain ARP1, hits give low values",1.01
same,normalized growth,"locus YHR142W, strain chs7, hits give low values",0.989
same,normalized growth,"locus YHR200W, strain rpn10, hits give low values",0.984
same,normalized growth,"locus YIL066C, strain RNR3, hits give low values",0.997
same,normalized growth,"locus YIL073C, strain SPO22, hits give low values",0.998
same,normalized growth,"locus YIL125W, strain kgd1, hits give low values",0.99
same,normalized growth,"locus YIR030C, strain dcg1, hits give low values",1
same,normalized growth,"locus YJL092W, strain hpr5, hits give low values",1
same,normalized growth,"locus YJL095W, strain BCK1 (second series), hits give low values",0.985
same,normalized growth,"locus YJL095W, strain BCK1, hits give low values",1.03 and 0.949
same,normalized growth,"locus YJL115W, strain asf1, hits give low values",1.01
same,normalized growth,"locus YJL129C, strain trk1, hits give low values",0.976
same,normalized growth,"locus YJL134W, strain LCB3, hits give low values",1
same,normalized growth,"locus YJL154C, strain vps35, hits give low values",0.993
same,normalized growth,"locus YJL164C, strain tpk1, hits give low values",1
same,normalized growth,"locus YJL166W, strain qcr8, hits give low values",0.972
same,normalized growth,"locus YJL168C, strain set2, hits give low values",1
same,normalized growth,"locus YJL187C, strain SWE1 (second series), hits give low values",1.01
same,normalized growth,"locus YJR043C, strain POL32, hits give low values",0.988
same,normalized growth,"locus YJR066W, strain TOR1, hits give low values",0.872
